# Results as given in paper PMC7862700, “An all-to-all approach to the identification of sequence-specific readers for epigenetic DNA modifications on cytosine”.
# Columns and labels:
# Assay in all cases: DAPPL (digital affinity profiling via proximity ligation, sequencing); 10 mM Tris-HCl pH 7.5, 50 mM NaCl, 1 mM DTT, 4% glycerol, room temperature, 30 min; GST-TFs on glutathione beads, 16-mer random dsDNA library, 0.1% formaldehyde crosslink after washing; high values mean tight binding
# FLI1 = biological target: T1, FLI1 (Homo sapiens, UniProt Q01543 1-452); conditions: protein: recombinant; tags: N-terminal GST; dsDNA, one strand shown
# T1 sequence: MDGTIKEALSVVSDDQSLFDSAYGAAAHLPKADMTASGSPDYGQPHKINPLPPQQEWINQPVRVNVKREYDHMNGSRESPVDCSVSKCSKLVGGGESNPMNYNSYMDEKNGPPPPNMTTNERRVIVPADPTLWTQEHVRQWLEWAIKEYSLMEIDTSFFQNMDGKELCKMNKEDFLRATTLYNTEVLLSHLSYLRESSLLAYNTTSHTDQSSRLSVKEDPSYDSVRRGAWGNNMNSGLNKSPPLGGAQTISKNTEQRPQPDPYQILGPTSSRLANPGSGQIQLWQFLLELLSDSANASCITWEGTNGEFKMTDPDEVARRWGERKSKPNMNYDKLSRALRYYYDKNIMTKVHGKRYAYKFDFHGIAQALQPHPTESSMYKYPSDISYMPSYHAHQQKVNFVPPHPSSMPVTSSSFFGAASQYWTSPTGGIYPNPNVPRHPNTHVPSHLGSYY
# Method in brief: (§1)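 A tag-only sample was pooled with DNA-barcoded human transcription factors that had been expressed in yeast as GST fusions and captured on glutathione beads. The pools were incubated for 30 min at room temperature with 200 nmole of a random double-stranded 16-mer DNA library in Tris/NaCl/DTT/glycerol buffer, then washed, crosslinked with 0.1% formaldehyde, proximity-ligated (BsaI/T4 ligase, 1 h, 37 °C), PCR-amplified and sequenced on an Illumina NextSeq500. Binding signal is each hexamer's read frequency for a factor divided by its frequency for the tag-only sample.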
# ELK1 = biological target: T2, ELK1 (Homo sapiens, UniProt P19419 1-428); conditions: protein: recombinant; tags: N-terminal GST; dsDNA, one strand shown
# T2 sequence: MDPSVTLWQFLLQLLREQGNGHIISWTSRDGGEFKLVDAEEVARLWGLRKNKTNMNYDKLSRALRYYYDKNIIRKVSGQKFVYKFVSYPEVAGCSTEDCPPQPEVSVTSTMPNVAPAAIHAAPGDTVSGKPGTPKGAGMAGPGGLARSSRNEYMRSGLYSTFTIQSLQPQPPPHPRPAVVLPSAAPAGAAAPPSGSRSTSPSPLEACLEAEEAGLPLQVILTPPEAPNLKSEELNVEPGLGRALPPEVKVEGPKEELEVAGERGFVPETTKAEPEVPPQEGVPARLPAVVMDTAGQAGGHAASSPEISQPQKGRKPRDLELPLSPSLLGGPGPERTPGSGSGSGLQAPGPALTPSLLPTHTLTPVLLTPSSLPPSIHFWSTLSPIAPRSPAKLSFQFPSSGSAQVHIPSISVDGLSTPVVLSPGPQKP
# Method in brief: as §1
# GABPA = biological target: T3, GABPA (Homo sapiens, UniProt Q06546 1-454); conditions: protein: recombinant; tags: N-terminal GST; dsDNA, one strand shown
# T3 sequence: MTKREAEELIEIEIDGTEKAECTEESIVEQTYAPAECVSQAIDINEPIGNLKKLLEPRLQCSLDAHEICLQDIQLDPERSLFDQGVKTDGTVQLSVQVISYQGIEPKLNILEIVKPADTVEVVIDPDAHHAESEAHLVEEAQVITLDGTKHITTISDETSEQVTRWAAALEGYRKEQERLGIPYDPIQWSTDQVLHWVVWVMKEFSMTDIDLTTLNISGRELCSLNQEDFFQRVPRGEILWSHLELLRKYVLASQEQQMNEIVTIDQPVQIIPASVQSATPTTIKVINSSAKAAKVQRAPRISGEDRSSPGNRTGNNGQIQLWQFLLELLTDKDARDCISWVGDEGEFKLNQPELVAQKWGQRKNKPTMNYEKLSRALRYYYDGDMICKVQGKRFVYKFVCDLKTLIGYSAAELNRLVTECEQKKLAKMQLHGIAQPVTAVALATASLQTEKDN
# Method in brief: as §1
# ERG = biological target: T4, ERG (Homo sapiens, UniProt P11308 1-479); conditions: protein: recombinant; tags: N-terminal GST; dsDNA, one strand shown
# T4 sequence: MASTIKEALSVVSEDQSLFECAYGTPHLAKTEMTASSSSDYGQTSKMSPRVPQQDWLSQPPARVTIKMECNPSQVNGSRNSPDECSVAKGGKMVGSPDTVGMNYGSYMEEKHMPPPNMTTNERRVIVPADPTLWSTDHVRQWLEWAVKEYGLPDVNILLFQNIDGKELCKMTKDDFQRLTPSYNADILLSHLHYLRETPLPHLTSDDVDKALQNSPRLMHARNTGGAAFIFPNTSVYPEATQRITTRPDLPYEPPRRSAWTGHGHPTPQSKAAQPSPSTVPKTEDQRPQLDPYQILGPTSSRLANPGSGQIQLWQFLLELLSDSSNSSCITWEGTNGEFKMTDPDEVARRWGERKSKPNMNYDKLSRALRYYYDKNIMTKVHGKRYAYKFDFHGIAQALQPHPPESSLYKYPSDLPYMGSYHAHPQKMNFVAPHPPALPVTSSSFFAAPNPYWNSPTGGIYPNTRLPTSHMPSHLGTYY
# Method in brief: as §1
# ELF1 = ELF1 (Homo sapiens, UniProt P32519 1-619); conditions: protein: recombinant; tags: N-terminal GST; dsDNA, one strand shown
# ELF1, sequence (P32519 whole entry): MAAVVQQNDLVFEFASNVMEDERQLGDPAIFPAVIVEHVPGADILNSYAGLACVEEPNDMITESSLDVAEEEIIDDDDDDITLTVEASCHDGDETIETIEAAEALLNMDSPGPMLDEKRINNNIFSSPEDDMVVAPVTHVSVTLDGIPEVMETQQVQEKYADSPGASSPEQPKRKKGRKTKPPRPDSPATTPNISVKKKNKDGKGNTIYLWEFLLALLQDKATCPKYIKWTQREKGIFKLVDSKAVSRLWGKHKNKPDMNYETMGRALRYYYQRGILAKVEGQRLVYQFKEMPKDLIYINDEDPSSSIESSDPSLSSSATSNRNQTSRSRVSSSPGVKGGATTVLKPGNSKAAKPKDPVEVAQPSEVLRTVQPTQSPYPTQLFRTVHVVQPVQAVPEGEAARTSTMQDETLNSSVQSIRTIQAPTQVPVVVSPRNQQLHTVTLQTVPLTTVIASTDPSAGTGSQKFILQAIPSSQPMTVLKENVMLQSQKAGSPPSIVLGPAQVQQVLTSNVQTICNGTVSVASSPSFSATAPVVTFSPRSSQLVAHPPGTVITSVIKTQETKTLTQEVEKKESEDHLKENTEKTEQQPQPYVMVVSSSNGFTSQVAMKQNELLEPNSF
# Method in brief: as §1
# EHF = biological target: T5, EHF (Homo sapiens, UniProt Q9NZC4 1-300); conditions: protein: recombinant; tags: N-terminal GST; dsDNA, one strand shown
# T5 sequence: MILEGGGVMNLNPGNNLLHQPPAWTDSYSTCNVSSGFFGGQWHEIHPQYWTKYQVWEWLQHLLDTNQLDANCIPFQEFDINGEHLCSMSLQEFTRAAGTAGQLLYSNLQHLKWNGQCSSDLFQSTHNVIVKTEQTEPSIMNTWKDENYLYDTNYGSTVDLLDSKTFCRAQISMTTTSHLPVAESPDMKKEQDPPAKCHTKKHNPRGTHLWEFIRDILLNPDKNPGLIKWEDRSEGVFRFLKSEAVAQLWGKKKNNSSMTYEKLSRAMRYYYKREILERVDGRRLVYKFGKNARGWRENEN
# Method in brief: as §1
# SPI1 = SPI1 (Homo sapiens, UniProt P17947 1-270); conditions: protein: recombinant; tags: N-terminal GST; dsDNA, one strand shown
# Method in brief: as §1
# SPIB = SPIB (Homo sapiens, UniProt Q01892 1-262); conditions: protein: recombinant; tags: N-terminal GST; dsDNA, one strand shown
# SPIB, sequence (Q01892 whole entry): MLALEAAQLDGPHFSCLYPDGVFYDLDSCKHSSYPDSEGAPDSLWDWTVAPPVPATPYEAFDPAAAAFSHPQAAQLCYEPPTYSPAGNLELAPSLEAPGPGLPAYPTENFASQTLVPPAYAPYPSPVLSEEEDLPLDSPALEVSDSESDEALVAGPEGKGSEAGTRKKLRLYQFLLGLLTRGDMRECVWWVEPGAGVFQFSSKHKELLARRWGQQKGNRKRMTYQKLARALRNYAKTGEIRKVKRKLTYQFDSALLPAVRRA
# Method in brief: as §1
# ELK3 = biological target: T6, ELK3 (Homo sapiens, UniProt P41970 1-407); conditions: protein: recombinant; tags: N-terminal GST; dsDNA, one strand shown
# T6 sequence: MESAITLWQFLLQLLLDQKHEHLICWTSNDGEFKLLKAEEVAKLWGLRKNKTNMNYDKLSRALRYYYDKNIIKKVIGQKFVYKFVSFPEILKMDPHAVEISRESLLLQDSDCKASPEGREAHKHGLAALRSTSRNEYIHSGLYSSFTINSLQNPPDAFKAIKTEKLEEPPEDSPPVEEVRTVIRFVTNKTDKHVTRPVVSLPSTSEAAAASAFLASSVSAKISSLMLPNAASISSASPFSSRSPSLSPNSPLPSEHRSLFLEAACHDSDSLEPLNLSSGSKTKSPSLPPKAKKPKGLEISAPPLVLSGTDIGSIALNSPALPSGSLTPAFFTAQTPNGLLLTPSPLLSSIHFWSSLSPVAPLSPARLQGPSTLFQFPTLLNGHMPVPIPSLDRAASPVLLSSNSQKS
# Method in brief: as §1
# FEV = biological target: T7, FEV (Homo sapiens, UniProt Q99581 1-238); conditions: protein: recombinant; tags: N-terminal GST; dsDNA, one strand shown
# T7 sequence: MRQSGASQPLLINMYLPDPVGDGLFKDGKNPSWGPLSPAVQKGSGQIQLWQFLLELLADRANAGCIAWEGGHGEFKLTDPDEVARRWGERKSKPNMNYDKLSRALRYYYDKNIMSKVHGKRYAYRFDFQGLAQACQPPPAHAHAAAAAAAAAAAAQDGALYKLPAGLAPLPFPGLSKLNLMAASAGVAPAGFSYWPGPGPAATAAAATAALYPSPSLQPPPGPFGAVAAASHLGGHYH
# Method in brief: as §1
# ETV5 = ETV5 (Homo sapiens, UniProt P41161 1-510); conditions: protein: recombinant; tags: N-terminal GST; dsDNA, one strand shown
# ETV5, sequence (P41161 whole entry): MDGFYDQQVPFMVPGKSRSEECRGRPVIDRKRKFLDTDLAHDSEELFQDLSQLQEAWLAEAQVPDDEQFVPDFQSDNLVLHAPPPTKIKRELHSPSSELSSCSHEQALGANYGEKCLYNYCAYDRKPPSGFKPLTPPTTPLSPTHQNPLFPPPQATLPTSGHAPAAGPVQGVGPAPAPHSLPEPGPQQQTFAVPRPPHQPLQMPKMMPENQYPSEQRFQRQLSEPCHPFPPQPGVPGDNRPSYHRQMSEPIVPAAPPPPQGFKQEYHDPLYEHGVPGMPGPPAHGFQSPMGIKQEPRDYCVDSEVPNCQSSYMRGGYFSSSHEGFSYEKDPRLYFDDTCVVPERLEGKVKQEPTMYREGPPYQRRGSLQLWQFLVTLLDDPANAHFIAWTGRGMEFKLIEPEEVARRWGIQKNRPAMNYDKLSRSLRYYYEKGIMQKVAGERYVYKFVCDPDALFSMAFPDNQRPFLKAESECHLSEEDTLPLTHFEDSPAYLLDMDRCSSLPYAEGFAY
# Method in brief: as §1
# HSF1 = HSF1 (Homo sapiens, UniProt Q00613 1-529); conditions: protein: recombinant; tags: N-terminal GST; chain copies: 3; dsDNA, one strand shown
# HSF1, sequence (Q00613 whole entry): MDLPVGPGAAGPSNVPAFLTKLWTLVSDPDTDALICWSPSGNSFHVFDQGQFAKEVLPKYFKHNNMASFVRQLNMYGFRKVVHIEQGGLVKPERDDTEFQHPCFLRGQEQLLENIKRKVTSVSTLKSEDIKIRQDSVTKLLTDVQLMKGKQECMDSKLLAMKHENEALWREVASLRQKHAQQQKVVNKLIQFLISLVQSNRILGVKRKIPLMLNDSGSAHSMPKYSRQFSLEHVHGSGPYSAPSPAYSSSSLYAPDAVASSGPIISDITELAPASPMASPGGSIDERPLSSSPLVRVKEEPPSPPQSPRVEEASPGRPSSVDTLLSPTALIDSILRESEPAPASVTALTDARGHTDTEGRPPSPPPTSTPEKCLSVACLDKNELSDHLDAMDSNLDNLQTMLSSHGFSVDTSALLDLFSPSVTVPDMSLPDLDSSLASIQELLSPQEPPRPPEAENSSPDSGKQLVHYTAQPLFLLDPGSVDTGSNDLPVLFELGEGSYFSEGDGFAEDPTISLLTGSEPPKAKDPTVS
# Method in brief: as §1
# SPIC = biological target: T8, SPIC (Homo sapiens, UniProt Q8N5J4 1-248); conditions: protein: recombinant; tags: N-terminal GST; dsDNA, one strand shown
# T8 sequence: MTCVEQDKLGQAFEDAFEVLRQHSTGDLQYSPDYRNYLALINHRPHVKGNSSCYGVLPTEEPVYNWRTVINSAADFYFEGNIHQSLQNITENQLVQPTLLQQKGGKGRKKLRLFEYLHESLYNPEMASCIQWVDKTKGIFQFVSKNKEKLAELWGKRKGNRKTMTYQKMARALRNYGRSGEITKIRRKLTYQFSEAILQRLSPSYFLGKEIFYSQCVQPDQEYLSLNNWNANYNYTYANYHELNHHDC
# Method in brief: as §1
# ELF4 = ELF4 (Homo sapiens, UniProt Q99607 1-663); conditions: protein: recombinant; tags: N-terminal GST; dsDNA, one strand shown
# ELF4, sequence (Q99607 whole entry): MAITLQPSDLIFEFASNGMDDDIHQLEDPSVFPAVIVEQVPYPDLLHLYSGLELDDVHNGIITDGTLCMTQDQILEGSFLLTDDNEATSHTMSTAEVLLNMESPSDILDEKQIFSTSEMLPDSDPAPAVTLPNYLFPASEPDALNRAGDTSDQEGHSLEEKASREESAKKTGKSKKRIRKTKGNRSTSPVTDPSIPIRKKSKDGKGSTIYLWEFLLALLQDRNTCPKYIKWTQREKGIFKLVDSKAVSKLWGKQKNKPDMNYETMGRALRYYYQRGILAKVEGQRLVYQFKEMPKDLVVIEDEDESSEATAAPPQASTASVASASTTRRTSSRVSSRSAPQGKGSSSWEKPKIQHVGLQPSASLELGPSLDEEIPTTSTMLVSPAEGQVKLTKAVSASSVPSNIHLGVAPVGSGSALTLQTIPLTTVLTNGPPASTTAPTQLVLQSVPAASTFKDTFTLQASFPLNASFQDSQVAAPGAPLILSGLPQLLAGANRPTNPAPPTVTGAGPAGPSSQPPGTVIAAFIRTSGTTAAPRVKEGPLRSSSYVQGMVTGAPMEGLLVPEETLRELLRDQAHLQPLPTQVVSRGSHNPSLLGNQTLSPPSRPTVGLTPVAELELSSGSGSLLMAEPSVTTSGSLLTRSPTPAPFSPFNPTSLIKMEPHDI
# Method in brief: as §1
# ELK4 = biological target: T9, ELK4 (Homo sapiens, UniProt P28324-2 1-405); conditions: protein: recombinant; tags: N-terminal GST; dsDNA, one strand shown
# T9 sequence: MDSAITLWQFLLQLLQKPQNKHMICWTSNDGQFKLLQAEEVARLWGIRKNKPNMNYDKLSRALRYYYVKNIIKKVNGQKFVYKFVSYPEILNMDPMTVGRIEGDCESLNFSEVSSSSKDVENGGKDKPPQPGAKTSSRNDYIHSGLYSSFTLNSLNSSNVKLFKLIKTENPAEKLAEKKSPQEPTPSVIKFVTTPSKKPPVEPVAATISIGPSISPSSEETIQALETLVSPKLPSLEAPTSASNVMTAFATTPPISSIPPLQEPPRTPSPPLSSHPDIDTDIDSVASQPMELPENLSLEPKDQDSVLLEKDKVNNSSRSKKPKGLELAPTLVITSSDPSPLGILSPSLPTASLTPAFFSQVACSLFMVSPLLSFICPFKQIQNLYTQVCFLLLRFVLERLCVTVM
# Method in brief: as §1
# ETV2 = biological target: T10, ETV2 (Homo sapiens, UniProt O00321 1-342); conditions: protein: recombinant; tags: N-terminal GST; dsDNA, one strand shown
# T10 sequence: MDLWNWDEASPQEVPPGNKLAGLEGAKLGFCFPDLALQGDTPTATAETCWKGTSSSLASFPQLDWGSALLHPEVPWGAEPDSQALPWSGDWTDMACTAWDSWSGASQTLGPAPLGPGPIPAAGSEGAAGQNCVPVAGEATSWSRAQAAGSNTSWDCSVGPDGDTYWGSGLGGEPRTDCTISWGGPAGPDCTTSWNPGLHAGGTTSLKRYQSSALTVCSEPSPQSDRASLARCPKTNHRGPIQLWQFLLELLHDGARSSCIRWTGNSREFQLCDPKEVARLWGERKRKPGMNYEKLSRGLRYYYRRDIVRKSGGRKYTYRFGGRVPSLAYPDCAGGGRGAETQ
# Method in brief: as §1
# ELF3 = biological target: T11, ELF3 (Homo sapiens, UniProt P78545 1-371); conditions: protein: recombinant; tags: N-terminal GST; dsDNA, one strand shown
# T11 sequence: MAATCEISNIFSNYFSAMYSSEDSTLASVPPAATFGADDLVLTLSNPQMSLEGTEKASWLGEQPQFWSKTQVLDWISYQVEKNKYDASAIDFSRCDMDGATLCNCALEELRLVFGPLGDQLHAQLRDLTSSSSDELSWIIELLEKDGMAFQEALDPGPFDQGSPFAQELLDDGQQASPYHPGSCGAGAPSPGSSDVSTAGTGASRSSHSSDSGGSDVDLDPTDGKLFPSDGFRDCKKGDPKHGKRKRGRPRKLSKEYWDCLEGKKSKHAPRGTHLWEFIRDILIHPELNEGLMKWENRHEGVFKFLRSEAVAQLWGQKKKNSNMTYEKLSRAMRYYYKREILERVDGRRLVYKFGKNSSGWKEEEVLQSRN
# Method in brief: as §1
# ETV1 = ETV1 (Homo sapiens, UniProt P50549 1-477); conditions: protein: recombinant; tags: N-terminal GST; dsDNA, one strand shown
# ETV1, sequence (P50549 whole entry): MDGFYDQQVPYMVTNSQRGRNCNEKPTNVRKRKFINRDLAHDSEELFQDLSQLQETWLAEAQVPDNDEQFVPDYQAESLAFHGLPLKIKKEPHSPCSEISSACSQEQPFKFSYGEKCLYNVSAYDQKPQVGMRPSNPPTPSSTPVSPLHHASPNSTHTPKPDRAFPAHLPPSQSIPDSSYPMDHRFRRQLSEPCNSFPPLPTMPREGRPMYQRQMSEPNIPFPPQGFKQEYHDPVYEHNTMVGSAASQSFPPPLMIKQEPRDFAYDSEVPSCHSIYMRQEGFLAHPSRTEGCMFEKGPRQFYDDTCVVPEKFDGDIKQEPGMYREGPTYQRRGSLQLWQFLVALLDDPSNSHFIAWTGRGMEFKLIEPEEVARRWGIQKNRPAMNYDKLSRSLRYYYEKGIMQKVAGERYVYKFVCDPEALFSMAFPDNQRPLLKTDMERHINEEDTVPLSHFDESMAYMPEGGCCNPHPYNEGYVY
# Method in brief: as §1
sequence,measurement,setting,value
TCTGAC,binding signal,FLI1,"1.26 fold enrichment (6-mer frequency, TF over GST control)"
same,binding signal,ELK1,"1.19 fold enrichment (6-mer frequency, TF over GST control)"
same,binding signal,GABPA,"1.24 fold enrichment (6-mer frequency, TF over GST control)"
same,binding signal,ERG,"1.16 fold enrichment (6-mer frequency, TF over GST control)"
same,binding signal,ELF1,"1.28 fold enrichment (6-mer frequency, TF over GST control)"
same,binding signal,EHF,"1.3 fold enrichment (6-mer frequency, TF over GST control)"
same,binding signal,SPI1,"1.09 fold enrichment (6-mer frequency, TF over GST control)"
same,binding signal,SPIB,"1.25 fold enrichment (6-mer frequency, TF over GST control)"
same,binding signal,ELK3,"1.24 fold enrichment (6-mer frequency, TF over GST control)"
same,binding signal,FEV,"1.15 fold enrichment (6-mer frequency, TF over GST control)"
same,binding signal,ETV5,"1.15 fold enrichment (6-mer frequency, TF over GST control)"
same,binding signal,HSF1,"1.07 fold enrichment (6-mer frequency, TF over GST control)"
same,binding signal,SPIC,"1.04 fold enrichment (6-mer frequency, TF over GST control)"
same,binding signal,ELF4,"1.35 fold enrichment (6-mer frequency, TF over GST control)"
same,binding signal,ELK4,"1.25 fold enrichment (6-mer frequency, TF over GST control)"
same,binding signal,ETV2,"1.16 fold enrichment (6-mer frequency, TF over GST control)"
same,binding signal,ELF3,"1.18 fold enrichment (6-mer frequency, TF over GST control)"
same,binding signal,ETV1,"1.3 fold enrichment (6-mer frequency, TF over GST control)"
